Test results: PubChem BioAssay AID1626 (SRMLSC, 2009)
The whole screen tested about 220,000 compounds, of which about 2,000 (0.91%) were called active. Another 2% or so got no clear call; they are omitted. Only a sample is shown. Results with a measured potency or affinity are listed apart. Values without a mark were called inactive. No stated cut-off is given here; in the data, inconclusive means inhibition above about 80% without an active follow-up result; inactive means below that; test concentration not stated here.

Assay: M. tuberculosis H37Rv growth inhibitors, H37Rv strain (AID 1626);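 further: bacteria incubated seven days before Alamar blue readout; 0% = bacteria only wells and 100% = bacteria with antibiotic wells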
Conditions: hits give high values, concentration not given here

First: O=C(CSc1ncccn1)Nc1ccc2c(c1)CCC2
Second: COc1ccccc1NC(=O)CSC1=NCCN1
The inhibition of the first is higher: 76% for the first, -6.91% for the second.

Compared with CCOC(=O)c1sc(=S)n(C)c1NC(=O)c1ccc(C(C)(C)C)cc1, Cc1ccc(C(=O)NCCSC(C)(C)C)cc1 is lower in inhibition: 79.7% for the first, 2.64% for the second.

First: Oc1ccc(-c2nc3ccccc3s2)cc1
Second: Cc1ccc(Nc2nc3ccccc3n3nnnc23)cc1
The inhibition of the first is higher: 59.6% for the first, -0.03% for the second.

First: CCCOc1ccc(C(CC(=O)O)NC(=O)c2ccc3c(c2)OCO3)cc1 (configuration not stated)
Second: Cc1ccc(SCCNC(=O)c2ccc(C)c([N+](=O)[O-])c2)cc1
The inhibition of the first is higher: 3.69% for the first, -5.78% for the second.

First: COc1ccc(-c2ocnc2C(=O)N2CCN(C(c3ccccc3)c3ccccc3)CC2)cc1
Second: O=C(CN1CCN(c2ccccc2)CC1)Nc1ccc(OCc2ccccc2)cc1
The inhibition of the first is higher: -4.16% for the first, -8.11% for the second.

Going from O=C(NNC(=O)C1CCCO1)c1ccccc1Cl (configuration not stated) to O=C(CN1CCCC1)Nc1ccc(OCc2ccccc2)cc1, the inhibition rises from -7.82% to -0.61%.

Compared with CCN(CC)S(=O)(=O)c1ccc(-c2nnc(SCC(=O)N3c4ccccc4CC3C)n2CC)cc1 (configuration not stated), Cc1ccc(S(=O)(=O)CCC(=O)OCC(=O)N2CC(=O)Nc3ccccc32)cc1 is lower in inhibition: 5% for the first, -1.54% for the second.

Compared with CCC(CC)c1nnc(NC(=O)CCCN2C(=O)c3ccccc3C2=O)s1, COC(=O)c1ccc2nc(NC(=O)CN3C(=O)CCC3=O)sc2c1 is lower in inhibition: -6.94% for the first, -25.1% for the second.

First: COc1ccc(CNC(=O)C2Cc3ccccc3CN2C(=O)c2ccco2)cc1 (configuration not stated)
Second: COc1ccc(CCNC(=O)C2CC3Cn4c(nc5ccccc54)C3N2Cc2ccccc2)cc1 (configuration not stated)
The inhibition of the first is lower: -0.615% for the first, -0.23% for the second.

First: COCCNC(=O)c1ccc(CS(=O)(=O)c2ccc(C)cc2)o1
Second: COCCNC(=O)c1cccc(C)c1[N+](=O)[O-]
The inhibition of the first is lower: -5.24% for the first, 3.44% for the second.

First: Cc1ccc2c(c1)-c1[nH]c(=S)ncc1CS2
Second: Cc1ccc(N=C2NC(=O)/C(=C/c3cccnc3)S2)c(C)c1
The inhibition of the first is lower: 3.39% for the first, 20.4% for the second.

First: COc1ccc(-c2cc(C(F)(F)F)nc(SCC(=O)NCc3cccs3)n2)cc1OC
Second: COc1cc2nc(SCc3ccc(C(F)(F)F)cc3)n(Cc3cccs3)c(=N)c2cc1OC
The inhibition of the first is higher: 0.43% for the first, -5.09% for the second.

Compared with Cc1cc(OCC(=O)N(Cc2ccco2)C2CCS(=O)(=O)C2)ccc1Cl (configuration not stated), CCN(C(=O)CSc1cc(C)c2cccc(C)c2n1)C1CCS(=O)(=O)C1 (configuration not stated) is higher in inhibition: -8.25% for the first, 1.8% for the second.

Going from O=C(COC(=O)/C=C/c1ccc(F)cc1)NCc1ccco1 to CS(=O)(=O)c1cccc(C(=O)NCc2ccc(F)cc2)c1, the inhibition rises from -4.03% to 9.82%.

First: O=C(CCCn1cc([N+](=O)[O-])cn1)NC1CCCCCC1
Second: O=C(NCCC1=CCCCC1)NC1CCCCC1
The inhibition of the first is higher: 5.99% for the first, -1.65% for the second.

First: Cc1nn(Cc2c(Cl)cccc2Cl)c(C)c1NC(=O)c1cnn2c(C(F)F)cc(-c3ccccc3)nc12
Second: Cc1ccc(-c2cc(C(F)F)n3ncc(C(=O)Nc4c(C)nn(Cc5c(Cl)cccc5Cl)c4C)c3n2)cc1
The inhibition of the first is lower: 49.7% for the first, 57.7% for the second.

Going from C=CCN1CN(S(=O)(=O)c2cccs2)c2nc3ccccc3nc21 to C=CCOc1ccccc1CNCCc1ccc(S(N)(=O)=O)cc1, the inhibition rises from -3.39% to 0.31%.

Compared with Clc1ccccc1OCCCCn1ccnc1, Cc1ccccc1OCCCCCn1ccnc1 is higher in inhibition: 2.53% for the first, 5.71% for the second.

Compared with Cc1cccc(C(C)(C)C)c1OCCn1ccnc1, Cc1ccc(C)c(OCCCCCn2ccnc2)c1 is higher in inhibition: -11% for the first, -10.5% for the second.

Compared with COc1ccccc1NC(=O)N1CCN(CCc2ccccc2)CC1, COc1ccc(NC(=O)CCOc2ccccc2)c(OC)c1 is higher in inhibition: -2.85% for the first, -0.51% for the second.

Going from CC(=O)OCC1OC(OC(C)=O)C(NC(=O)c2cccnc2)C(OC(C)=O)C1OC(C)=O (configuration not stated) to CN1/C(=C\C(=O)c2cccnc2)C(C)(C)c2ccccc21, the inhibition falls from -0.72% to -3.35%.

Compared with CCCCN(C(=O)c1cc2ccccc2o1)c1c(N)n(CC(C)C)c(=O)[nH]c1=O, Cc1cccc(N(Cc2cc3ccccc3[nH]c2=O)C(=O)c2ccco2)c1C is lower in inhibition: 9.87% for the first, 4.31% for the second.

Compared with COc1ccc(-c2c(C)[nH]n3c(=O)c(Cc4ccccc4)c(C)nc23)cc1, COc1ccc(-c2c(C)[nH]n3c(=O)c(Cc4ccccc4)c(C)nc23)cc1OC is lower in inhibition: 70.9% for the first, 38.6% for the second.

Compared with Cc1[nH]n2c(=O)c3c(nc2c1-c1cccc2ccccc12)CCC3, Cc1[nH]n2c(=O)c3c(nc2c1-c1ccccc1)CCC3 is higher in inhibition: -8.68% for the first, 3.85% for the second.

First: COc1cccc(N=Nc2c(N)[nH]n3c(=O)c4c(nc23)CCCC4)c1
Second: Nc1[nH]n2c(=O)c3c(nc2c1N=Nc1ccccc1)CCCC3
The inhibition of the first is lower: 19.3% for the first, 79.3% for the second.

Compared with O=c1c2c(nc3c(-c4ccccc4)c[nH]n13)CCCC2, O=c1c2c(nc3c(-c4ccccc4)c[nH]n13)CCC2 is lower in inhibition: 14.2% for the first, 2.63% for the second.

First: Cc1ccc(-c2[nH]n3c(=O)c4c(nc3c2C)CCCC4)cc1
Second: Cc1c(-c2ccccc2)[nH]n2c(=O)c3c(nc12)CCCC3
The inhibition of the first is lower: 5.52% for the first, 6.84% for the second.

Compared with CC(=O)Nc1ccc2c(CSc3nnc(-c4cccnc4)n3-c3ccc(C)cc3C)cc(=O)oc2c1, COc1ccc(-c2nc(Cn3c(SCc4cccc(F)c4)nc4ccncc43)c(C)o2)cc1OC is higher in inhibition: -5.62% for the first, 55.2% for the second.

Going from Cc1ccc(CNC(=O)CSc2nc(C)cc(C)c2C#N)cc1 to CCOC(=O)c1cccc(NC(=S)NCc2ccc(C)cc2)c1, the inhibition rises from -9.02% to 2.33%.

First: C/C(=N\NC(=O)C1(C)NC(C)(C)Cc2ccccc21)c1ccccc1 (configuration not stated)
Second: CCOC(=O)/C=C(\C)N1N=C(c2ccccc2)CC1c1ccccc1 (configuration not stated)
The inhibition of the first is lower: 1.17% for the first, 33.1% for the second.

Going from COc1ccc(C(=O)Nc2ccc(N3CCN(c4ccc(OC)cc4)CC3)c(C#N)c2)cc1 to COc1ccc(-n2c(SCC(=O)Nc3cc(C(=O)O)ccc3C)nc3ccccc3c2=O)cc1Cl, the inhibition falls from -7.83% to -8.45%.

Going from COc1ccc(-n2c(=S)[nH]c3cc(C(=O)NCCCN4CCCC4=O)ccc3c2=O)cc1OC to COCCCn1c(SCc2ccc(OC)cc2)nc2cc(OC)c(OC)cc2c1=N, the inhibition rises from -1.47% to 1.79%.

Compared with CC(=O)COC(=O)CNC(=O)c1ccc(Br)cc1, COC(=O)c1cccc(NC(=O)CCCOc2cccc(C)c2)c1 is lower in inhibition: -5.11% for the first, -9.57% for the second.

Going from O=C(CCCCCNC(=S)Nc1ccccc1)C[N+](=O)[O-] to CNC(=S)Nc1cccc(C(C)=O)c1, the inhibition falls from -1.95% to -3.56%.

Compared with CN(C)c1cc(-c2cccc([N+](=O)[O-])c2)oc(=O)c1Cl, Cc1cc(=O)oc(C)c1C(=O)Nc1cccc(F)c1 is lower in inhibition: 1.64% for the first, -6.13% for the second.

First: Cc1ccc(C(=O)N[C@@H](C)CN2C3=NC[C@H](Cc4ccccc4)N3C[C@H]2Cc2ccc(O)cc2)cc1Br
Second: Cc1ccc(C(=O)NCCN2C3=NC[C@@H](Cc4ccccc4)N3C[C@H]2Cc2ccc(O)cc2)cc1Br
The inhibition of the first is lower: 21.4% for the first, 40.7% for the second.

Compared with COc1ccc(C[C@@H]2CN3C(=NC[C@@H]3C)N2C[C@H](C)NC(=O)c2ccc(C)c(Br)c2)cc1, Cc1ccc(C(=O)NCCN2C3=NC[C@H](Cc4ccc(O)cc4)N3C[C@H]2Cc2ccc(O)cc2)cc1Br is higher in inhibition: 8.27% for the first, 13.6% for the second.

Compared with COc1ccc(-c2nc(Cn3c(SCc4ccc(F)cc4)nc4ccncc43)c(C)o2)cc1OC, COc1cc2nc(SCc3ccc(F)cc3)n(Cc3cccs3)c(=N)c2cc1OC is lower in inhibition: 67.8% for the first, 8.63% for the second.

Going from COCCCn1c(SCc2ccccc2)nc2cc(OC)c(OC)cc2c1=N to COCCCn1c(SCc2cccc(OC)c2)nc2cc(OC)c(OC)cc2c1=N, the inhibition rises from 0.99% to 6.91%.

Compared with COc1cc2nc(SCc3ccc(Cl)cc3Cl)n(Cc3cccs3)c(=N)c2cc1OC, COc1ccc(CCNC(=O)NC23CC4CC(CC(C4)C2)C3)cc1OC is lower in inhibition: 11.9% for the first, -2.6% for the second.

Going from O=C(C(=O)N1CCc2ccccc2C1)c1cn(CC(=O)N2CCOCC2)c2ccccc12 to O=C(CCC1CCCN(C(=O)CC2=CCCCC2)C1)N1CCN(c2ccccn2)CC1 (configuration not stated), the inhibition rises from -0.84% to 8.51%.

Compared with CC1CC1C(=O)OCC(=O)Nc1cccc(S(=O)(=O)NC2=NCCCCC2)c1 (configuration not stated), NS(=O)(=O)c1ccc(CCNC(=O)NC23CC4CC(CC(C4)C2)C3)cc1 is higher in inhibition: -7.4% for the first, 3.03% for the second.

Going from CN1/C(=C\C(=O)c2cncc(Br)c2)C(C)(C)c2ccccc21 to CCOC(=O)c1cc(-c2ccccc2)nn1-c1ccccn1, the inhibition falls from 25.1% to -4.13%.

Compared with Cc1ccc2cc3cc(C(=O)N4CCC5(CC4)OCCO5)oc3nc2c1, COc1ccc2nc3oc(C(=O)N4CCC5(CC4)OCCO5)cc3cc2c1 is higher in inhibition: -1.4% for the first, 5.85% for the second.

Going from CCSc1nnc([C@H](Cc2ccccc2)NC(=O)OC(C)(C)C)o1 to CCN(CC)C(=O)c1cc2c(=O)c3cc(F)ccc3oc2nc1C, the inhibition falls from 14.6% to 1.36%.

Compared with O=C(NCCCO)NC12CC3CC(CC(C3)C1)C2, C#CCOCCOCCOCCNc1nc(N2CCOCC2)nc(N2CCN(C(=O)Cn3cc(CCCN=C(N)N)nn3)CC2)n1 is lower in inhibition: 1.78% for the first, -13.8% for the second.
